# High-throughput results: PubChem BioAssay, National Center for Advancing Translational Sciences (NCATS)
# Rows were chosen to be rich in hits. Some 21% of all compounds tested hit in one or more screens of this group.
# Shiga toxin inh: A qHTS for Small Molecule Inhibitors of Shiga Toxin. 290,000 compounds, 9.2% hits. Vero cells, Shiga toxin protein synthesis inhibition reporter. inhibition, % at 38.7 µM; in the data active = inhibition mostly above about 28%, no sharp cut-off; inactive = mostly below about 43%
# Pf growth 48h: Primary qHTS for delayed death inhibitors of the malarial parasite plastid, 48 hour incubation | Potency, µM (titrated, usually from 28.7 µM), most hits filed as inhibitors | P. falciparum luciferase growth in erythrocytes, 48 h | 310,000 compounds, 5.9% hits
#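 Growth was read as firefly luciferase luminescence after a 48 h, 37 C, 5% CO2 exposure of compounds to reporter-bearing P. falciparum cultures (0.1% parasitemia, 2% hematocrit final) in Albumax-supplemented RPMI 1640.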
# Cycloheximide cs: Cycloheximide Counterscreen for Small Molecule Inhibitors of Shiga Toxin | cell reporter, cycloheximide protein synthesis inhibition counterscreen | max response, % | 300,000 compounds, 12% hits; in the data active = max response mostly above about 13%, no sharp cut-off; inactive = mostly below about 14%; also: read at 38.3 µM for the half of the compounds with a filed dose
# Pf growth 96h: Primary qHTS for delayed death inhibitors of the malarial parasite plastid, 96 hour incubation. P. falciparum luciferase reporter growth, 96 h. Potency, µM (highest dose often 28.7 µM), actives largely listed as inhibitors. 320,000 compounds, 6.9% hits. AID 504834, 2011
#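 Compounds incubated with erythrocytes infected by luciferase-expressing P. falciparum (2% hematocrit, 0.05% parasitemia final) for 96 hours, 37 C in 5% CO2. Growth inhibition scored as decreased luciferase luminescence.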
# NS1 function inh: qHTS Assay for Inhibitors of Influenza NS1 Protein Function; Potency, µM (series often up to 46.1 µM); 270,000 compounds, 0.4% hits; AID 2326, 2010; calls by dose curve; also: actives are rising curves; nearly all actives have a fitted effect of over 50% in size
#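 Growth recovery, yeast-based: influenza A NS1 expressed in S. cerevisiae causes slow growth, and suppressors are detected by OD600. The parent strain without NS1 is used as positive control.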
# Numbers stand for hits; i = inactive; ? = inconclusive; nt = no result shown; [ ] = remark or other dose. Unless noted, calls follow the shape of the dose curve; as a rule, active = well fitted inhibition curve with a large enough effect; inconclusive = small, poorly fitted or top-dose-only effect, or another doubt; inactive = no such curve, though single readings can be large or run the other way.
SMILES,Shiga toxin inh,Pf growth 48h,Cycloheximide cs,Pf growth 96h,NS1 function inh
Oc1ccc(CN2CCN(Cc3ccccc3)CC2)c2cccnc12,i,i,i,nt,i
CC(=O)NCCc1nc2cc(NC(=O)Nc3ccccc3)ccc2n1C,i,i,i,i,i
COc1cc([N+](=O)[O-])ccc1NC(=O)Nc1cnccn1,i,i,i,i,i
CC(=O)c1cccc(NC(=O)C(OC(=O)c2cccc(S(=O)(=O)N(C)c3ccccc3)c2)c2ccccc2)c1 (configuration not stated),i,i,i,i,?
Cc1cc(C(=O)Nc2cc(Br)ccc2O)on1,i,5.2µM,i,i,i
c1ccc2oc(SCc3cn4ccsc4n3)nc2c1,119.2,i,50.4,?,i
CCOC(=O)c1ccc(O)cc1,nt,i,nt,i,nt
CC(C)(C)NC(=O)COC(=O)c1ccccc1OCC(=O)Nc1ccc(Br)cc1,35,i,17,i,i
CC(=O)c1cccc(NC(=S)NC(=O)c2ccc(C)cc2Cl)c1,90,i,38,?,i
COc1ccccc1N(C)S(=O)(=O)c1ccc(C(=O)NCC(C)C)cc1,i,i,i,nt,i
Cc1ncsc1CCSc1nc2ccccc2c(=O)n1C,i,i,i,i,i
C=CCNCCCOc1ccc(Cl)cc1Br,i,i,i,?,i
Cc1nn2c(NCCCN(C)C)c3c(nc2c1-c1ccccc1)CCCC3,i,14.7µM,i,8.28µM,i
O=C(Nc1ccc2c(c1)OCO2)C1CCN(S(=O)(=O)c2cccs2)CC1,42.0,i,8.4,i,i
CC(C)C1=C[C@@]23CC[C@@H]4[C@](C)(CCC[C@@]4(C)C(=O)O)[C@@H]2C[C@@H]1[C@@H](C(=O)O)[C@@H]3C(=O)O,nt,nt,nt,nt,i
CC(C)NC(=O)N(Cc1ccc(Cl)cc1)Cc1cccs1,i,i,i,i,i
COc1ccc(/C=C(/NC(=O)c2ccc(OC)cc2)C(=O)NCCc2c[nH]c3ccccc23)cc1,i,?,i,?,?
CCc1noc(C)c1C(=O)Nc1nnc(C2CCCCC2)s1,i,i,i,i,nt
COc1ccc2c(c1OC)C(=O)OC2Nc1nc(-c2ccc([N+](=O)[O-])cc2)cs1 (configuration not stated),56.4,i,15.6,i,i
COc1cccc(NC(=O)c2sc3nc(N4CCOCC4)c4c(c3c2N)CCCC4)c1,30,i,25,?,i
O=C1CC(N(O)c2ccccc2)C(=O)N1c1ccc(Cl)c(Cl)c1 (configuration not stated),i,i,10,i,i
O=C(Nc1ccc2c(c1)CCCN2C(=O)c1ccccc1)c1ccccc1,54.1,?,22.0,?,i
Cc1ccccc1C1CCCN(C(=O)c2cc(COc3c(F)cccc3F)on2)C1 (configuration not stated),i,i,i,i,i
CC1Cc2cc(/C=C3/SC(=S)NC3=O)ccc2O1 (configuration not stated),i,i,i,i,i
CCOc1ccc(C[C@H]2NC(=O)CCSSC[C@@H](C(=O)N3CCC[C@H]3C(=O)N[C@@H](CCCN)C(=O)NCC(N)=O)NC(=O)[C@H](CC(N)=O)NC(=O)[C@H]([C@@H](C)O)NC(=O)[C@H]([C@@H](C)CC)NC2=O)cc1,i,nt,i,nt,nt
SMILES,Shiga toxin inh,Pf growth 48h,Cycloheximide cs,Pf growth 96h,NS1 function inh
COc1ccc(OCCC(=O)Nc2ccccc2)cc1,26.2,i,16.9,i,i
COc1ccccc1C(=O)NCCC(=O)N1CCCCC1,i,i,i,i,i
C=CCOc1ccc(C(=O)NC2CCCCC2)cc1,111.1,i,21.0,nt,i
CC[C@H](C)[C@H](NC(=O)[C@H](C)NC(=O)CNC(=O)[C@H](CCCCN)NC(=O)[C@H](CC(N)=O)NC(=O)[C@H](CO)NC(=O)CN)C(=O)N[C@H](C(=O)NCC(=O)N[C@@H](CC(C)C)C(=O)N[C@@H](CCSC)C(=O)O)[C@@H](C)CC,i,nt,i,nt,nt
COc1ccc(OCCC(=O)NC2=NCCS2)cc1,i,i,27,i,i
CCOC(=O)[C@H]1[C@H]2COc3ccc(Cl)cc3[C@@H]2N2C(=O)c3ccc(Cl)cc3NC(=O)[C@@]12C,nt,10.4µM,nt,13.1µM,nt
O=[N+]([O-])c1cccnc1N1CCC(c2cc(-c3ccc(Cl)cc3Cl)n[nH]2)CC1,i,?,i,nt,i
CCOc1ccccc1NC(=S)NC1CCCCC1,i,?,i,i,i
COc1ccc(C2C=C(c3ccc(C)cc3)Nc3ncnn32)cc1 (configuration not stated),i,12µM,i,i[5.75 µM],i
Cc1ccc(CC(CC(=O)Nc2cccc(C(F)(F)F)c2)C(=O)O)cc1 (configuration not stated),i,i,i,15µM,nt
C=C(C)Cn1c(C2CC(=O)N(Cc3ccccc3)C2)nc2ccccc21 (configuration not stated),i,i,i,i,i
COc1cccc(NC(=O)c2ccccc2Br)c1,nt,i,28.2,i,i
CCc1ccc(C(=O)Nc2ccc3c(c2)n(C)c(=O)n3C)cc1,nt,i,12,?,i
CCOCCCNC(=O)c1cc(-c2ccc(Br)s2)nc2ccccc12,i,nt,i,10.4µM,i
Cc1c(C(=O)Nc2ccccn2)oc2ccccc12,109.1,i,46.7,i,i
CC(=O)N1CCc2c(sc(NC(=O)C3COc4ccccc4O3)c2C(N)=O)C1 (configuration not stated),i,i,31,12µM,i
Cc1ccc(-c2nn(-c3ccccc3)cc2CN(Cc2ccccc2)C(=O)c2ccco2)o1,i,nt,i,12µM,i
CCOC(=O)c1ccc(N2Cc3ccccc3C2=NC(=O)c2cccs2)cc1,i,?,i,?,i
COCCN1C=C(C(=O)OC)C(c2ccccc2Cl)C(C(=O)OC)=C1,i,?,i,i,nt
Cc1ccc(C(=O)OCC(=O)NNC(=O)COc2ccc(Cl)cc2)c(O)c1,nt,i,nt,i,nt
Cc1occc1C(=O)OCC(=O)Nc1ccc(F)cc1,i,i,36.2,i,i
CCOC(=O)C1CCCN(C(=O)CNC(=O)c2nn(-c3ccc(OC)c(Cl)c3)c(=O)c3ccccc23)C1 (configuration not stated),i,?,i,?,i
Cc1ccc2c(c1)oc(=O)n2CC(=O)c1ccccc1,i,i,i,i,i
CN(CC(=O)Nc1cccc(F)c1)C(=O)C1CCN(S(=O)(=O)c2ccc3c(c2)OCCO3)CC1,nt,9.28µM,nt,4.15µM,nt
